# High-throughput results from PubChem.
# In the library only some 8% were active in any assay of this set; here they are far more common.
# SARS PLpro yeast: qHTS of Yeast-based Assay for SARS-CoV PLP; Potency, µM (titrated, usually from 32.9 µM), for inactives: at the highest dose activity, positive = growth rescue, usual class: activators; actives 0.19% (n = 330,000); S. cerevisiae expressing SARS-CoV PLpro, growth rescue; calls by dose curve; note: potency is the fitted concentration of half-maximal effect; 0% is about no effect; nearly all actives have a fitted effect of over 55% in size
# HCMV antiviral: qHTS Assay for inhibitors of the human cytomegalovirus (HCMV); HFF cells, HCMV-luciferase reporter, 72 h; hits give low values; activity change, negative = inhibition, % at 57.5 µM; actives 4.5% (n = 410,000); in the data active = activity change below about -60%; inconclusive = no clear call, values can overlap the other calls; inactive = above about -39%; note: % is set by controls: 0 for no effect and ±100 for the full control effect
#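 Screen run at 2 compound doses on HFFs infected with reporter HCMV, MOI 1 PFU/cell. Luciferase activity from cell lysates at 72 h post infection gave inhibition relative to buffer-only and Salinomycin wells.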
# FMDV inh: High Throughput Screening for Foot and Mouth Disease Virus Antivirals; actives 1.2% (n = 410,000); FMDV antiviral cell-based qHTS; AID 1159524, 2015; Potency, µM (top dose mostly 57.9 µM), for inactives: at the top dose activity change, negative = inhibition, actives largely listed as inhibitors; calls by dose curve; tested in HEK293T cells; note: read-out not given here; potency is the fitted concentration of half-maximal effect; % is set by controls: 0 for no effect and ±100 for the full control effect; nearly all actives have a fitted effect of over 45% in size
# Lassa entry inh: qHTS for Inhibitors of binding or entry into cells for Lassa Virus. AID 540256, 2011. Lassa virus pseudotype entry inhibition, cell reporter. Potency, µM (series often up to 37.9 µM), for inactives: top-dose activity change, negative = inhibition, most hits filed as inhibitors. actives 1.2% (n = 300,000); calls by dose curve; tested in HEK293 cells; note: potency is the fitted concentration of half-maximal effect; % is set by controls: 0 for no effect and ±100 for the full control effect; nearly all actives have a fitted effect of over 50% in size
# Marburg entry inh: qHTS for inhibitors of binding or entry into cells for Marburg Virus; Marburg virus pseudotyped entry inhibition, cell reporter; Potency, µM (highest dose often 37.8 µM), without a hit: top-dose activity change, negative = inhibition, usual class: inhibitors; actives 1.8% (n = 300,000); AID 540276, 2011; calls by dose curve; tested in HEK293 cells; note: potency is the fitted concentration of half-maximal effect; % is set by controls: 0 for no effect and ±100 for the full control effect
# HCV inhibitor: qHTS Assay for Inhibitors of Hepatitis C Virus (HCV); Huh7.5.1 HCVcc-Cre infection, luciferase reporter, 44 h; Potency, µM (highest dose often 41.8 µM), for the others: at the highest dose activity change, negative = inhibition, actives largely listed as inhibitors; actives 3.4% (n = 340,000); note: potency is the fitted concentration of half-maximal effect; % is set by controls: 0 for no effect and ±100 for the full control effect
#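 Infectious HCV cell culture screen: compound-treated cells (1,000/well, pre-plated 4 h) are infected with HCVcc-Cre at roughly 0.5 moi and grown 44 h. Infection is quantified by luciferase signal after 15 min substrate incubation at room temperature.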
# HCV confirm: qHTS Assay for Inhibitors of Hepatitis C Virus (HCV): Confirmation Assay for Cherry-picked Compounds; HCVcc-Cre infectious virus cell assay, luciferase, inhibition; AID 720575, 2013; actives 78% (n = 640); shares compounds with HCV inhibitor; Potency, µM (titrated, usually from 41.8 µM), for inactives: at the highest dose activity, negative = inhibition, usual class: inhibitors; note: potency is the fitted concentration of half-maximal effect; nearly all actives have a fitted effect of over 80% in size
# HCV cytotox: qHTS Assay for Inhibitors of Hepatitis C Virus (HCV): Cytotoxicity Counterscreen for Cherry-picked Compounds; shares compounds with HCV inhibitor; HCV host cell line cytotoxicity counterscreen; Potency, µM (titrated, usually from 41.8 µM), for inactives: at the highest dose activity change, negative = cytotoxicity, most hits filed as inhibitors; actives 22% (n = 640); AID 720576, 2013;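 note: potency is the fitted concentration of half-maximal effect; 44 h compound exposure; % is set by controls: 0 for no effect and ±100 for the full control effect; nearly all actives have a fitted effect of over 55% in size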
# An asterisk follows results filed as active; u = inconclusive; x = no result given; [ ] = dose if it differs, or a comment. Unless noted, calls come from the whole dose curve; as a rule, active = well fitted curve in the direction sought with a large enough effect; inconclusive = small, poorly fitted or top-dose-only effect, or another doubt; inactive = no such curve, though single readings can be large; an effect the other way counts as inactive or inconclusive.
SMILES,SARS PLpro yeast,HCMV antiviral,FMDV inh,Lassa entry inh,Marburg entry inh,HCV inhibitor,HCV confirm,HCV cytotox
CCCC(=O)NC(=S)Nc1ccc(N2CCN(C(=O)c3cccs3)CC2)cc1,0%,-16,u,u,u,0.79µM*,u,22%
Cc1cc(C)c(C#N)c(SCc2ccc([N+](=O)[O-])cc2)n1,1%,-35,-7%,21%,-1%[46.1 µM],11%,x,x
CCN(Cc1ccccc1)c1ccc(/C=C(\C#N)c2ccccn2)cc1,8%,48,48%,18%,-18%,-4%,x,x
O=C1CCN(Cc2ccccc2)C(=O)N1,x,u,-5%,16%[46.1 µM],5%[46.1 µM],u,x,x
Cc1ccccc1Oc1nc(-c2ccccn2)nc2ccccc12,-4%,-99*,-9%,u,u,7.9µM*,11µM*,u
Cc1ccc(S(=O)(=O)NCc2ccncc2)c(C)c1C,1%,-83*,-10%,-14%[46.1 µM],u,0.79µM*,0.79µM*,-95%
O=C(OCC12CC3CC(CC(C3)C1)C2)c1ccc(NCc2cc(O)ccc2O)cc1,x,-77*,18µM*,4.5µM*,u,1.6µM*,4µM*,10µM*
COc1nc(Nc2nc3ccccc3c(=O)[nH]2)nc2ccc(C)cc12,0%,-100*,45%,x,x,3.2µM*,7µM*,u
CN1CCc2c(OCc3ccc(F)cc3)cccc2C1=O,-3%,51,-9%,-19%,-21%[46.1 µM],u,x,x
Cc1ccc(CSc2nccc(-c3c(C)nc4ccccn34)n2)cc1,-1%,4,u,x,x,5.6µM*,25µM*,-44%
O=C(CCl)Nc1ccc(-c2ccccc2)cc1,-1%,81,22µM*,10µM*,u,3.2µM*,6.3µM*,8.9µM*
O=C(c1cnn(-c2nccc(-c3ccco3)n2)c1C1CC1)N1CCCCC1c1cccnc1 (stereo not drawn),x,x,-12%,x,x,x,x,x
O=C(Nc1cccc(C(F)(F)F)c1)C1Cc2c(-c3ccccc3Oc3ccccc3)ccnc2O1 (stereo not drawn),x,-16,u,x,x,x,x,x
COc1ccc(CCNc2ncnc3[nH]ncc23)cc1OC,-9%,u,18µM*,-26%,u,u,8.9µM*,-21%
O=C(N[C@@H]1c2ccccc2C2(CCN(Cc3c(O)ccc4ccccc34)CC2)[C@H]1O)c1ccccc1,x,x,13%,x,x,x,x,x
C/C(=N/Nc1nc(-c2ccccc2)cc(-c2ccc(F)cc2)n1)c1cccc(N)c1,1%,-21,8%,u,-7%,8.9µM*,14µM*,u
CCOc1cc(S(=O)(=O)NCc2ccccc2)c(OCC)cc1-n1cnnn1,x,u,63%,8%,-14%,-17%,x,x
COC(=O)c1ccc2c(c1)C(C)(C)C(/C=C/c1ccc(O)cc1)=[N+]2C,-13%,-102*,10µM*,u,u,2.2µM*,5µM*,8.9µM*
C=CCNC(=O)[C@H]1N2C(=O)c3ccccc3C2SC1(C)C (stereo partly drawn),2%,14,-4%,13%[46.1 µM],1%[46.1 µM],0%,x,x
NC(=O)C1(N2CCCCC2)CCN(S(=O)(=O)c2cc(Cl)sc2Cl)CC1,0%,14,-15%,11%[46.1 µM],12%[46.1 µM],3%,x,x
Cn1c(CCN2CCCCC2)nc2cc(NS(=O)(=O)c3ccccc3)ccc21,-1%,13,0%,-13%,-25%,-6%,x,x
Cc1ccc(NC2=C/C(=N\S(=O)(=O)c3cccs3)c3ccccc3C2=O)c(C)c1,-72%,x,25µM*,u,u,5.6µM*,2.5µM*,3.5µM*
